# Source: PubChem (University of Kansas High Throughput Screening Laboratory)
# Pf apPOL inh – Pf-apPOL inhibitors, biochemical, fluorescence. Plasmodium falciparum apicoplast DNA polymerase (apPOL). Recombinant Pf-apPOL, molecular beacon fluorescence, 1.5 h. inhibition, % at 10 µM. hit rate 0.25% among 210,000. AID 1794808, 2022
# mHTT-CaM PPI inh – mutant huntingtin-calmodulin interaction inhibitors – biochemical, AlphaScreen, primary screen; P42858; AlphaScreen His-mHTT/GST-CaM binding, luminescence; inhibition, % at 15 µM; hit rate 3.6% among 190,000; AID 1671202, 2021
# Target sequence (P42858 whole entry, looked up, change not shown): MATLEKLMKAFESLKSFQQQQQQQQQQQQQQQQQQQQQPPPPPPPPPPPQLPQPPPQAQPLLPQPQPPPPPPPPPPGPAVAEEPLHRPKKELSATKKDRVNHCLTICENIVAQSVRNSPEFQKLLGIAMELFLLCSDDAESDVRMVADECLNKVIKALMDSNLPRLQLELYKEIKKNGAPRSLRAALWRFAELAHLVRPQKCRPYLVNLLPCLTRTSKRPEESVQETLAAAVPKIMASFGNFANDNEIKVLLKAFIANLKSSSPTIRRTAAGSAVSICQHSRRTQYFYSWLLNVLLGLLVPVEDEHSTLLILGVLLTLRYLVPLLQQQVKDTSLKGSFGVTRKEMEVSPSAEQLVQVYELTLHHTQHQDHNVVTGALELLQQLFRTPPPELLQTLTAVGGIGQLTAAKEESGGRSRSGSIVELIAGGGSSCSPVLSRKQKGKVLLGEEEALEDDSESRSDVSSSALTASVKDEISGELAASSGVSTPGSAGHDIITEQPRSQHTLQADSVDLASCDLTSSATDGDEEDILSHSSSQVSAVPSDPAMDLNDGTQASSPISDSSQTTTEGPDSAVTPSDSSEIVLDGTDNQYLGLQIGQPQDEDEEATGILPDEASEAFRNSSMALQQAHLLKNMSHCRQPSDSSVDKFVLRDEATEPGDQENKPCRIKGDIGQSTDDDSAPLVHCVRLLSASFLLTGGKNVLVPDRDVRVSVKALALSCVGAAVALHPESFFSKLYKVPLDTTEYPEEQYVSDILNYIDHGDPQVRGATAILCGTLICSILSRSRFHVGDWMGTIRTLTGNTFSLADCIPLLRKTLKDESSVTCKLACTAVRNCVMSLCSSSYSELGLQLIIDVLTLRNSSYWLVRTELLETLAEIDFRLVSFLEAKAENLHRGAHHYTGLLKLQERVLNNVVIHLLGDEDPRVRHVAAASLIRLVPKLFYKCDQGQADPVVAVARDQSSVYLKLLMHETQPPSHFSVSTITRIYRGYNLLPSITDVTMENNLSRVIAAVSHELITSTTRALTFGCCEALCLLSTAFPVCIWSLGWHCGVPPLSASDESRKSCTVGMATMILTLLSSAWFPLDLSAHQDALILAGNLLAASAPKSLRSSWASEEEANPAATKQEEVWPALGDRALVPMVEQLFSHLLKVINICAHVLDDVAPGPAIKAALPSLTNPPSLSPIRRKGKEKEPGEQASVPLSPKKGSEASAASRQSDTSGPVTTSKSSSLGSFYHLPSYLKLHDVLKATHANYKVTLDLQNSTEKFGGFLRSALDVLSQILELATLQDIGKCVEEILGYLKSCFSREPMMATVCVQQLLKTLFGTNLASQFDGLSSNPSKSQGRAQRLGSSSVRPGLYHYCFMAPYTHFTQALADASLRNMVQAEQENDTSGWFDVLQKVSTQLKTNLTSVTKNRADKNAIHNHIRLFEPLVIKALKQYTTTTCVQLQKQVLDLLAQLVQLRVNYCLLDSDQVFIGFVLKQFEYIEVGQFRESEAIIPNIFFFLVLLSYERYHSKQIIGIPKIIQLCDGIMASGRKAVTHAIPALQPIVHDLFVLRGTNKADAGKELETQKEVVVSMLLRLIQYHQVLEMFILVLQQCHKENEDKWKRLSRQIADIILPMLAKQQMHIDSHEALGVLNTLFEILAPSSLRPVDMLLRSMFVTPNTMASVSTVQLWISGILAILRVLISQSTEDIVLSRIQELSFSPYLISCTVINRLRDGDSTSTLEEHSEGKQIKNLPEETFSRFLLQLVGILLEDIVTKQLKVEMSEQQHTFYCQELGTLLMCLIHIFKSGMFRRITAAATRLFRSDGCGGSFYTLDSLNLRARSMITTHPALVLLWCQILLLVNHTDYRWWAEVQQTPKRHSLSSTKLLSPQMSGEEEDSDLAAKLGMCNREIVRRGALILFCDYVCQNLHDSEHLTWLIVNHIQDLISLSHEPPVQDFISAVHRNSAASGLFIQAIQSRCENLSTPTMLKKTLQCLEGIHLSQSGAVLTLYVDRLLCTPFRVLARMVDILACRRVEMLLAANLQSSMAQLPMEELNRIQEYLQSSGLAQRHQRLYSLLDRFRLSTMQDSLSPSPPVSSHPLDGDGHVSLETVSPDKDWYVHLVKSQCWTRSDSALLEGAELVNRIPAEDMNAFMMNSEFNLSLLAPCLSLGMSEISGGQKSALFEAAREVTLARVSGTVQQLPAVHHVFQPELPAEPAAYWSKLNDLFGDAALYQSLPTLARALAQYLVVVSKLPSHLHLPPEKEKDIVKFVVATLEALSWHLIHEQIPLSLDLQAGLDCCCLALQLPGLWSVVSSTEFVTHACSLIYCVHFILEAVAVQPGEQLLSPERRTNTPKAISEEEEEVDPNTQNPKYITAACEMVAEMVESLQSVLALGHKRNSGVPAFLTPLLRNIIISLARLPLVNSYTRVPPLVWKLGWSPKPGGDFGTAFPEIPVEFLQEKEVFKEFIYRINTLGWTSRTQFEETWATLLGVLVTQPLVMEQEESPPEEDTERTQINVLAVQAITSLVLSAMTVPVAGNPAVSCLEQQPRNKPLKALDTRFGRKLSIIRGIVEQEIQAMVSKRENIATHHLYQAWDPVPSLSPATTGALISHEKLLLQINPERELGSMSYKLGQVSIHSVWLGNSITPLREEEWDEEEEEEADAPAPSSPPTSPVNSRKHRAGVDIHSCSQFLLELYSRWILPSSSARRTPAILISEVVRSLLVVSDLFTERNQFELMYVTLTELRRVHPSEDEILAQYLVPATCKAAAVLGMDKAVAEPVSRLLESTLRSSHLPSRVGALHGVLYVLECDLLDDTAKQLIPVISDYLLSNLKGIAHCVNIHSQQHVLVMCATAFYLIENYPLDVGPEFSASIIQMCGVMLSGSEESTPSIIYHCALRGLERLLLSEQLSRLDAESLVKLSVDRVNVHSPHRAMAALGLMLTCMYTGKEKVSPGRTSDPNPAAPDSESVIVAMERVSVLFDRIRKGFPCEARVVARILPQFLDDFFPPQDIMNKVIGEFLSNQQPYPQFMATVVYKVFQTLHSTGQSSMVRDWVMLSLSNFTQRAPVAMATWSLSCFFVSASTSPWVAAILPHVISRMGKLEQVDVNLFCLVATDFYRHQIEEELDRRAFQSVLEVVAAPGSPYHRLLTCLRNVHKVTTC
# Hits are given with their value; – = inactive; · = not tested or not shown. Rows were chosen to be rich in hits. Some 3.6% of all compounds tested hit in one or more screens of this group. No stated cut-off is given here; in the data, active means inhibition above about 50%; inactive means the rest.
SMILES,Pf apPOL inh,mHTT-CaM PPI inh
NC(=O)C1(N2CCCCC2)CCN(C(=O)CSCC(=O)O)CC1,–,·
CCOC(=O)N1CCN(C(=O)CSc2nnc3n2CCN3c2ccc(OC)cc2)CC1,–,–
Cc1cccc2c3c([nH]c12)CCC(NC(=O)CC(C)(C)C)C3 (stereo not given),–,–
C[C@@H](c1ccccc1)N1C[C@@H](COCc2ccccc2)Oc2cc(N3CC[C@@H](N(C)C)C3)ccc2S1(=O)=O,–,100
CCC(=O)N1c2ccccc2NC2=C(C(=O)CC(C)(C)C2)C1c1ccccc1F (stereo not given),–,–
COc1ccccc1/C=C1\SC(=O)N(CNc2cccc(C)c2)C1=O,–,58
COc1cccc(-n2c(SCC(=O)N3CCCC3)nc3n[nH]c(C)c3c2=N)c1,–,–
COc1ccc(-c2csc(=Nc3ccccc3)n2CCO)cc1,–,–
CCOc1ccc2ncc(C#N)c(N3CCC(C(=O)Nc4ccc(C)cc4)CC3)c2c1,–,–
CC(=O)c1ccc(O)c2c1C1C=CCC1C(c1ccc(Cl)cc1)N2 (stereo not given),–,64
Cc1ccc(C)c2sc(NC(=O)CN(C)S(C)(=O)=O)nc12,–,–
O=C1CSC(c2cccc([N+](=O)[O-])c2)N1c1ccc(Oc2ccccc2)cc1 (stereo not given),–,78
CCCCCCN1C[C@H](n2cc(COC(=O)c3ccccc3)nn2)[C@@H](O)C[C@@H]1c1ccc(OC)cc1,–,55.5
Cn1nc(C(=O)NCc2ccccc2)c2c1CCN(C(=O)C1CCC1)C2,–,–
Cc1ccc(C(=O)N2CCC(CCNS(=O)(=O)c3cccc(Cl)c3C)CC2)cc1,–,57.0
O=[N+]([O-])c1ccc(NCc2ccco2)c([N+](=O)[O-])c1,–,·
Cc1ccccc1C(=O)N1CC=C(C(=O)NC(C)C)CC1,–,–
COC(=O)C1=C(N)Oc2cc(C)oc(=O)c2C1c1ccccc1Cl (stereo not given),–,–
Cc1nc2c(C(=O)NCCc3ccccc3)cnn2c(C)c1Cc1ccccc1F,–,70.0
Cc1ccc(C(=O)N2CCN(c3nc(C)nc(C)c3Cc3ccc(F)cc3)CC2)cc1,–,–
CSc1nc2c(c(Nc3ccc(C)cc3)n1)CCC2,–,–
CCCC(=O)N1CCCC(COc2cccc(C(=O)NC3CC3)c2)C1 (stereo not given),–,–
N#CC1=C(N)Oc2n[nH]c(-c3ccc(F)cc3)c2C1c1cccc(F)c1 (stereo not given),–,–
COCCCNC(=O)C1CCN(Cc2cc3ccccc3n2Cc2ccc(F)cc2)CC1,–,53
Cc1c(Cc2ccccc2)sc(N)c1C(N)=O,–,75
SMILES,Pf apPOL inh,mHTT-CaM PPI inh
COc1ccc(-c2nc(C)cc(C)c2CNC(=O)c2ccc3c(c2)OCO3)cc1,–,–
CN(CC(=O)Nc1cccc(F)c1)S(=O)(=O)c1ccc2[nH]c3c(c2c1)CCCC3,–,–
Oc1c(C(Nc2ccc(Cl)cc2)c2ccccn2)ccc2cccnc12 (stereo not given),–,100.0
Cc1ccc(C(=O)N2CCc3c(nc4cc(-c5ccccc5Cl)[nH]n4c3=O)C2)cn1,–,–
Cc1cccc(N2CCN(C(=O)c3c(C)sc4ccn(C)c(=O)c34)CC2)c1,–,–
COc1ccc(N2CCN(CC(O)COC3CC(C)CCC3C(C)C)CC2)cc1 (stereo not given),–,62
C=C(C)COc1ccc2c(=O)c(Oc3ccccc3OCC)c(C)oc2c1,–,–
COc1cc(/C=C2/C(=O)N(c3cccc(Br)c3)N=C2C)ccc1OC(C)C,–,–
O=C1CC(c2ccccc2Cl)CC2=C1C(c1ccc(F)cc1)Nc1ccccc1N2 (stereo not given),–,57
Cc1cc2[nH]c(C(=O)Nc3cc(F)ccc3Cl)c(CN(C)C)c2s1,–,–
Nc1nc(-c2cc3cc(Cl)cc(Cl)c3oc2=O)cs1,–,–
CSc1ccccc1C(=O)N1CCN(c2c(C)nn(C3CCS(=O)(=O)C3)c2C)CC1 (stereo not given),–,–
NC(=O)c1cc(Br)cc2c3c([nH]c12)CCCC3,–,62
CC(C)(C)N=C1Nc2ccccc2NC12CCCN(C(=O)COc1ccccc1)C2 (stereo not given),–,–
COc1ccc(N2C=C(C(=O)N3CCCC3)S(=O)(=O)c3ccc(Cl)cc32)cc1,–,–
Cc1cc2ncn(Cc3ccccc3F)c2cc1C,–,–
C=CCn1c(=O)c(C(=O)Nc2ncccc2C)c(O)c2ccccc21,–,98
COc1ccc(N2CC(c3nnc(NC(=O)Cc4cccs4)o3)CC2=O)cc1 (stereo not given),–,65.5
CN(c1ccc(F)cc1)S(=O)(=O)c1ccc2[nH]cc(C(=O)O)c(=O)c2c1,–,–
Cc1ccc(-c2coc(-c3ccc(N)cc3)n2)c(C)c1,–,59
Cc1nc(-c2nnc(NC(=O)CCSc3ccccc3)o2)cs1,–,–
O=C(Cc1cccc(F)c1)N1CCC2(C1)C(=O)Nc1ccccc12 (stereo not given),–,–
CC1=C/C(=C/c2ccc(-c3ccc(C)cc3)o2)C(=O)O1,–,85
COc1cc(OC)c2c(-c3ccccc3)cc(=O)oc2c1C(CCN1CCCC1)c1ccc2c(c1)OCO2 (stereo not given),–,100
COCCC1CCN(C(=O)c2ccc(F)c(Cl)c2)CC1,–,–
SMILES,Pf apPOL inh,mHTT-CaM PPI inh
COc1cccc(OC)c1C(=O)N1CCN(Cc2ccccc2[N+](=O)[O-])CC1,–,–
Cc1cc(C)nc(Nc2nc3ccccc3[nH]2)n1,–,–
COc1cccc(N2CCN(S(=O)(=O)c3ccc4[nH]c5c(c4c3)CCCC5)CC2)c1,–,55
O=C1CSC(c2ccc([N+](=O)[O-])cc2)N1c1cccc(Cl)c1Cl (stereo not given),–,–
CCCC(=O)Nc1nc(-c2ccccc2)cs1,–,–
N#Cc1c(N2CCCCC2)ncc2c(=O)c3ccccc3[nH]c12,–,–
CC1CCN(C(=O)C2c3ccccc3CCN2CC(=O)Nc2cc(F)ccc2Cl)CC1 (stereo not given),–,–
Cc1ccc(C)c(OCC(=O)NCc2ccc3c(c2)OCO3)c1,–,–
Clc1ccc(OCCCN2CCOCC2)cc1,–,–
CCSc1ccccc1C(=O)Nc1cccc2ccc(-n3ccnc3)nc12,–,82
Cc1ccc(C(=O)NCCCN(C)C)c(Cl)c1,–,–
O=C(c1cc2sc(Br)cc2n1CC1CCCCO1)N1CCCC1 (stereo not given),–,70
CN(CC(=O)N1N=C(c2ccc(F)cc2)CC1c1ccccc1)C(=O)C1CCC1 (stereo not given),–,–
COc1cc(N)ccc1Cc1ccc(N)cc1OC,–,–
COc1ccc(NC(=O)c2ccc(OC(C)C)cc2)c(OC)c1,–,–
O=C1NC2(CCN(Cc3ccccc3)CC2)N=C1c1cccc(Cl)c1,–,–
Nc1nc(O)c(C2=c3cc(F)ccc3=NC2=O)s1,–,81
Cc1ccc(NS(=O)(=O)c2cccc3c2C(=O)c2ccccc2C3=O)c(C)c1,–,57
